Sm TGR inh – qHTS Assay for the Inhibitors of Schistosoma Mansoni Peroxiredoxins; Schistosoma mansoni thioredoxin glutathione reductase (TGR), Q962Y6; Potency, µM (top dose mostly 114 µM), for the others: at the top dose activity change, negative = inhibition, most hits filed as inhibitors; 3% of 360,000 active; purified TGR, DTNB reduction, TNB absorbance 405 nm; note: % is set by controls: 0 for no effect and ±100 for the full control effect; nearly all actives have a fitted effect of over 60% in size
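First, TGR (20 nM dispensed) and NADPH were mixed with compound. Second, a 15 min room-temperature incubation followed. Third, further NADPH and then DTNB were added to start the reaction. Finally, TNB absorbance was monitored kinetically.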
NS1 inh – qHTS Assay for Inhibitors of Influenza NS1 Protein Function; Potency, µM (highest dose often 46.1 µM), inactives show at the top dose activity, positive = more growth; 0.4% of 270,000 active; calls by dose curve; note: actives are rising curves; nearly all actives have a fitted effect of over 50% in size
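OD600 was taken as the measure of yeast growth restored by compound in an NS1-expressing S. cerevisiae strain. Cells had been washed out of glucose medium and diluted 1:100 into galactose -URA medium, pH 6.0.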
RE007 growth inh – qHTS Assay for Inhibitors of the HIV-1 protein Vpr | Potency, µM (highest dose often 92.2 µM), without a hit: top-dose activity change, negative = less growth, most hits filed as inhibitors | AID 651644, 2012 | S. pombe RE007 Vpr strain, BacTiter-Glo ATP luminescence, 24 h | 0.21% of 360,000 active; active = well fitted falling curve with a large enough effect; inconclusive = small, poorly fitted or top-dose-only effect; inactive = no such curve, though single readings can be large or run the other way; note: % is set by controls: 0 for no effect and ±100 for the full control effect; nearly all actives have a fitted effect of over 50% in size
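Fission yeast RE007 carrying one integrated HIV-1 vpr copy, seeded at OD 0.01 in PMG+AL medium with 23 nL pinned compound. Grown 24 h at 30 degrees; viability read by BacTiter-Glo luminescence after 5 min.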
Tb PYK inh – qHTS of Trypanosoma Brucei Inhibitors | pyruvate kinase (Trypanosoma brucei), Q57TT1 | TbPYK enzyme, Kinase-Glo Plus ATP luminescence, 45 min | Potency, µM (titrated, usually from 76.8 µM), without a hit: at the highest dose activity, negative = inhibition, most hits filed as inhibitors | 0.12% of 410,000 active; note: % is set by controls: 0 for no effect and ±100 for the full control effect; nearly all actives have a fitted effect of over 50% in size
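T. brucei PYK with substrate was exposed to pin-transferred compounds across a concentration series, then started with 130 uM ADP (final). After 45 min at room temperature, Kinase-Glo Plus luminescence was read, normalized and curve-fitted.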
SARS PLP yeast – qHTS of Yeast-based Assay for SARS-CoV PLP. 0.19% of 330,000 active. S. cerevisiae expressing SARS-CoV PLpro, growth rescue. Potency, µM (highest dose often 32.9 µM), for the others: at the top dose activity, positive = growth rescue, hits mostly activators; calls by dose curve; note: 0% is about no effect; nearly all actives have a fitted effect of over 55% in size
LmPK inh – qHTS Assay for Inhibitors of Leishmania Mexicana Pyruvate Kinase (LmPK); Q27686; purified LmPK, Kinase-Glo ATP luminescence, 1 h; Potency, µM (series often up to 57.5 µM), inactives show top-dose activity change, negative = inhibition, actives largely listed as inhibitors; 0.37% of 290,000 active; AID 1721, 2009; note: % is set by controls: 0 for no effect and ±100 for the full control effect
Target sequence (Q27686 whole entry, looked up): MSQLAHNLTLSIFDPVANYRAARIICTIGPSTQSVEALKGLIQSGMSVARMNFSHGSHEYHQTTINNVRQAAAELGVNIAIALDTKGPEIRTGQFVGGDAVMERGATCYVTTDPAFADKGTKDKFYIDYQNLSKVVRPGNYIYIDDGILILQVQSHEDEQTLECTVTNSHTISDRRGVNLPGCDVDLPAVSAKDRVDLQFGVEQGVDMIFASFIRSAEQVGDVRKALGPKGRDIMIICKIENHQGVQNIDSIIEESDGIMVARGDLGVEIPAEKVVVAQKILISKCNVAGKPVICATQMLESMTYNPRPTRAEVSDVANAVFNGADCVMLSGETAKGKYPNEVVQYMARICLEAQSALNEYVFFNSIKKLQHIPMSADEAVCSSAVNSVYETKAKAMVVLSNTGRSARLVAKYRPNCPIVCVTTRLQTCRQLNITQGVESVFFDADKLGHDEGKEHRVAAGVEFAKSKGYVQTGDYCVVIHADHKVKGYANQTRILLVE
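Kinase-Glo luminescence read after 1 h RT reaction of 0.1 nM LmPK with 0.5 mM PEP and 0.1 mM ADP. Activity scaled between uninhibited and enzyme-free controls.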
Active calls of the source: *; ? = inconclusive; . = not tested or not shown; ! = a repeat was not active; [ ] = another dose, or the depositor's remark. The list is not random: actives were taken first. Their share in the collection is about 3.3%. Unless noted, calls come from the whole dose curve; as a rule, active = well fitted curve in the direction sought with a large enough effect; inconclusive = small, poorly fitted or top-dose-only effect, or another doubt; inactive = no such curve, though single readings can be large; an effect the other way counts as inactive or inconclusive. Potency is the fitted concentration of half-maximal effect.

SMILES	Sm TGR inh	NS1 inh	RE007 growth inh	Tb PYK inh	SARS PLP yeast	LmPK inh
COc1cc(-c2cc(OC)c3c(C)oc(C)c3c(=O)c2)ccc1OC(=O)c1ccccc1Cl	-16.9%	.	.	-17.2%	.	.
Cc1cc(-n2c(C)cc(C(=O)CCl)c2C)no1	8.91µM*	.	-22.6%	5.4%	?	-0.6%
CC(COc1ccccc1)NN (stereo unspecified)	.	.	.	4.0%	.	.
CCc1ccc(Cn2c(CNS(=O)(=O)c3ccc4c(c3)CCCC4)nc3cccnc32)cc1	-0.3%	.	.	-0.6%	.	.
Nc1ccccc1Nc1ccccc1	3.8%	-56.8%	0.7%	-17.5%	-6.7%	-5.5%
CCOC(=O)N1CCN(C(=O)CS(=O)Cc2nc(-c3ccc(OC)c(OC)c3)oc2C)CC1 (stereo unspecified)	44.7µM*	0.9%	-4.1%	0.0%	1.4%	-1.6%
COC(=O)c1cc(NC(=O)c2ccc([N+](=O)[O-])cc2)c(=O)oc1C	56.2µM*	-1.1%	3.2%	-5.9%	-1.4%	1.3%
O=C(Nc1ccc2nc(-c3ccco3)[nH]c2c1)c1ccco1	-34.9%	-46.6%	-11.0%	4.9%	-13.4%	-15.3%
C=CCn1c(O)c(C(C)=NCCN2CCCCC2)c(=O)[nH]c1=O	14.1µM*	-4.1%	12.6%	0.3%	3.0%	10.2%
O=C(c1ccc2c(c1)OCCO2)N(Cc1cccnc1)c1nc2c(F)cc(F)cc2s1	7.7%	.	.	-1.7%	.	.
CC(C1CC2CCC1C2)n1c(-c2ccco2)n[nH]c1=S (stereo unspecified)	-6.5%	.	12.3%	?	0.5%	12.6µM*
Cc1nn(CC(=O)Nc2ccc3c(c2)OCO3)c(C)c1Cl	-14.6%	10.6%	1.2%	-5.3%	-3.0%	4.0%
COc1cc(NC(=O)COCc2cc(-c3ccc(F)cc3)on2)cc(OC)c1OC	-4.1%	.	.	-2.1%	.	.
CC(=O)N/C(=C\c1ccccc1)C(=O)OCc1ccccc1	15.3%	4.0%	-3.0%	-2.7%	0.4%	-4.5%
CC(C)Oc1ccc(CNC(=O)c2ccc(CS(=O)c3cccc(Cl)c3)o2)cc1 (stereo unspecified)	?	.	.	-0.3%	.	.
Cc1nc(S(=O)(=O)c2ccc(Cl)cc2)c(NCc2ccccc2)o1	39.8µM*	2.5%	14.9%	9.7%	5.4%	9.0%
O=C(NCCCN1CCCC1)c1ccc(Cn2c(=S)[nH]c3ccc(Br)cc3c2=O)cc1	44.7µM*	.	.	.	-1.6%	-2.7%
Cc1cc(-n2c(=O)[nH]c(=O)n(C)c2=O)ccc1Oc1ccc(S(=O)(=O)C(F)(F)F)cc1	.	.	.	-8.0%	.	.
CCOC(=O)c1c(-c2ccccc2)csc1NC(=O)c1cc(-c2cccc(OC)c2)on1	10.2%	.	.	?	.	.
C=CCN1C(=O)/C(=C/c2ccc3c(c2)CCCN3CCC)C(=O)NC1=S	8.91µM*	7.7%	0.8%	?	-7.9%	-26.3%
CN(C=C1C(=O)CC(C)(C)CC1=O)CCN1CCNCC1	22.4µM*	4.0%	20.9%	-18.3%	-3.4%	3.8%
FC(F)(F)c1cc(NC(=S)N2c3ccccc3-n3cccc3[C@H]2c2cccnc2)cc(C(F)(F)F)c1	.	-15.9%	.	.	.	.
O=C(c1ccco1)N1CCN(C(=O)c2sccc2-c2ccccc2)CC1	39.8µM*	6.2%	-14.4%	-8.9%	-12.1%	1.6%
O=C1C=C(NC2=CC3OC(c4ccccc4)OCC3OC2=O)CCC1 (stereo unspecified)	25.1µM*	-15.4%	-26.7%	-17.8%	4.9%	-2.9%
O=C(N/N=C/c1ccccc1)c1cccc2ccccc12	.	.	9.9%	-7.9%	.	.
SMILES	Sm TGR inh	NS1 inh	RE007 growth inh	Tb PYK inh	SARS PLP yeast	LmPK inh
Cc1ccc(S(=O)(=O)C(NC(=O)c2ccccc2)=C(Cl)Cl)cc1	.	.	10.9%	-8.3%	.	.
COc1ccc(NC(=O)/C(Cl)=C(/Cl)S(=O)Cc2ccccc2Cl)cn1 (stereo unspecified)	0.0891µM*	.	?	29.5%	-24.5%	-9.2%
O=C(O)c1ccccc1SC1CC(=O)N(c2cccc3ccccc23)C1=O (stereo unspecified)	1.78µM*	-129.0%	7.94µM*	-26.2%	-20.9%	7.0%
c1cncc(-c2nc(-c3ccco3)cs2)c1	7.94µM*	-34.3%	6.2%	?	-8.7%	-9.0%
Cc1ccc(OCc2nnc(-c3ccc(Cl)cc3)o2)cc1	.	.	-16.6%	-2.2%	.	.
CCCCS(=O)(=O)N1CCc2nc(-c3ccc(OC)cc3C)c3c(c2C1)CO[C@@H](c1ccccc1)C3	.	.	.	.	.	-6.6%[11.5 µM]
Cc1cccc(/C(N)=N/OC(=O)c2cccnc2)c1	45.7%	-4.7%	-14.9%	1.7%	0.4%	22.4µM*
COc1ccc(S(=O)Cc2ccc(C(=O)NCc3cccc(OC)c3)o2)cc1 (stereo unspecified)	25.1µM*	-3.0%	-6.8%	2.9%	?	-1.7%
CCCOc1ccc(N2C(=O)CC(SCCc3nc4ccccc4[nH]3)C2=O)cc1 (stereo unspecified)	-12.7%[57.1 µM]	-0.2%	-10.7%	-9.6%	-5.3%	-9.4%
COc1ccc(O)c(-c2c(-c3ccc(Cl)cc3)n[nH]c2C)c1	50.1µM*	-63.5%	0.0%	-22.0%	-0.2%	-15.4%
COc1ccc(NC(=O)Cn2cnc3c(oc4ccccc43)c2=O)cc1OC	-1.5%	.	.	-8.6%	.	.
CCn1c(/C=C/c2ccccc2)nc2ccccc21	10.4%	-31.6%	?	-6.9%	-12.5%	22.4µM*
COc1ccc(-c2n[nH]c(=S)n2-c2ccc(C)cc2)cc1	-4.8%	4.1%	18.6%	?	-1.4%	2µM*
Cc1cc(C)cc(-n2cnc3cc(C(=O)NC4CCCCCC4)ccc32)c1	-8.9%	.	.	4.9%	.	.
CCn1c2ccc(OC)cc2c2nc3ccccc3nc21	1.3%	-3.7%	-11.5%	1.4%	-16.6%	6.4%
CC1Cc2cc(/C(O)=C3/C(=O)C(=O)N(Cc4ccco4)C3c3cccs3)ccc2O1 (stereo unspecified)	35.5µM*	5.9%	13.0%	5.3%	-0.4%	-0.3%
COc1ccccc1N1CCN(Cc2cc(C)c(C)cc2O)CC1	-0.6%	?	-17.1%	-2.8%	-3.9%	8.7%
Cc1c([C@@H](C)C2NC[C@H](C)C[C@@H]2O)ccc2c1C[C@@H]1[C@H]2CC=C2C[C@@H](O)CC[C@@]21C (stereo partly specified)	.	-3.3%	.	.	.	.
O=C(CSc1ncnc2sc3c(c12)CCCCC3)NCc1ccco1	31.6µM*	-7.5%	-2.7%	-0.6%	-11.8%	5.4%
O=C(Nc1cccc([N+](=O)[O-])c1)c1ccncc1	-0.9%	-0.6%	-7.5%	-2.3%	-6.4%	-9.9%
CC(C)COc1ccccc1C1CC(=O)Nc2cc3c(cc21)OCO3 (stereo unspecified)	3.8%	.	.	3.7%	.	.
Fc1cccc(CNc2ncnc3ccc(-c4cccnc4)cc23)c1	-3.2%	.	.	.	-3.0%	.

Screening results from PubChem BioAssay.
